Bioassay records from PubChem BioAssay.
BRCT PPI red = BRCT-phosphoprotein interaction inhibition (red fluorophore). P38398. BRCT-phosphopeptide binding, red fluorescence polarization. Potency, µM (doses to about 76.9 µM), inactives show top-dose activity change, negative = inhibition, usual class: inhibitors. 75,000 tested, 0.03% active. AID 892; further: on the % scale 0 is the no-effect control and ±100 the full control effect
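Fluorescence polarization: 100 nM His-tagged BRCA1 BRCT with 100 nM TAMRA-labelled phospho-BACH1 decapeptide, phosphate buffer pH 7.3 with 150 mM NaCl, DTT, 0.01% Tween 20; 12 min RT. Binding inhibition seen as FP decrease.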
DNA Pol III inh = DNA polymerase III holoenzyme inhibition; reconstituted DNA polymerase III holoenzyme replication, biochemical; Potency, µM (highest dose often 57.1 µM), for inactives: top-dose activity change, negative = inhibition; 71,000 tested, 0.25% active; further: potency means the concentration at half of the fitted maximal effect; on the % scale 0 is the no-effect control and ±100 the full control effect
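Reconstituted *E. coli* holoenzyme (0.35 nM Pol III, 1 nM beta, 154 nM SSB, 2 nM primase) was preincubated with compound for 15 min at RT. Synthesis on 1.4 nM ssM13Gori ran 35 min, then was stopped with PicoGreen/EDTA and read as dsDNA fluorescence.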
BRCT inh green = BRCA1 BRCT-phosphoprotein interaction inhibition; BRCA1 BRCT-phosphopeptide binding, green fluorescence polarization; Potency, µM (titrated, usually from 76.9 µM), without a hit: at the highest dose activity change, negative = inhibition, usual class: inhibitors; 75,000 tested, 0.05% active;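 further: potency means the concentration at half of the fitted maximal effect; plate controls were peptide without protein for full effect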
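Compounds were incubated for 12 min at room temperature with a complex of 100 nM fluorescein-tagged pBACH1 decapeptide and 250 nM His-tagged BRCT protein. Buffer was phosphate pH 7.3 with EDTA, DTT and Tween 20. Disruption of binding lowers the polarization signal.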
HEK293 cAMP cs = counter-screen for TSHR agonists: cAMP increase in parental HEK293. AID 938. Potency, µM (titrated, usually from 57.1 µM), inactives show top-dose activation, most hits filed as activators. 73,000 tested, 2.5% active. parental HEK293 CNG cAMP sensor, membrane potential fluorescence; further: potency means the concentration at half of the fitted maximal effect; % of control where 0% means no effect; nearly all actives have a fitted effect of over 55% in size
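Parental HEK 293 cells stably expressing a cAMP-gated CNG channel were loaded with membrane potential dye containing 100 uM RO 20-1724 for 60 min. Compound added for 30 min; depolarization read as fluorescence intensity at 590 nm.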
TsaE inh = displaces an ADP probe from E. coli YjeE (TsaE); 71,000 tested, 0.05% active; purified YjeE enzyme, qHTS inhibition assay; AID 605; Potency, µM; P0AF67
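Fluorescence polarization of a BODIPY Texas Red–ADP probe (2 uM) bound to purified YjeE (10 uM) was read after 15 min room-temperature incubation with compounds. Loss of polarization marks inhibitors; ADP serves as titrated control.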
TSHR agonist = TSH receptor (human) agonism; P16473; HEK293-CNG-TSHR cells (CNG channel as cAMP sensor), membrane potential dye, cAMP; Potency, µM (titrated, usually from 57.1 µM), for inactives: at the highest dose activation, hits mostly activators; 73,000 tested, 0.48% active; active means well fitted activation curve with a large enough effect in the main read-out, with a control signal flat, not every such curve was filed as active; inconclusive means small, poorly fitted or top-dose-only effect, or a change in a side signal; inactive means no such curve, though single readings can be large or run the other way; % of control where 0% means no effect;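 further: the control signal comes from parental cells without the receptor; potency means the concentration at half of the fitted maximal effect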
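cAMP rise detected as CNG-channel membrane depolarization by fluorescent dye (emission 590 nm), 30 min after compound, following 60 min dye loading containing 100 uM RO 20-1724 at room temperature. Cells: TSHR/CNG HEK 293, with parental CNG HEK 293 as control.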
* = called active by the depositor; i = inactive; ? = inconclusive; / = not tested or not shown; [ ] = remark or other dose. The list is not random: actives were taken first. Their share in the collection is about 3.2%. Unless noted, the call rests on the fitted dose curve; in most records, active means well fitted curve in the direction sought with a large enough effect; inconclusive means small, poorly fitted or top-dose-only effect, or another doubt; inactive means no such curve, though single readings can be large; an effect the other way counts as inactive or inconclusive.

SMILES | BRCT PPI red | DNA Pol III inh | BRCT inh green | HEK293 cAMP cs | TsaE inh | TSHR agonist
Oc1cccc(O)c1O | -2% | 7.9µM* | 9% | 5% | i | 2%
CC1(C)OCC(CSC2=C(SCC3COC(C)(C)O3)C(=O)c3ncccc3C2=O)O1 (configuration not stated) | 1% | -8% | -2% | 2% | ? | 3%
O=c1[nH]c2[nH]c(=S)[nH]c(=S)c2[nH]1 | 0%[15.4 µM] | -2%[11.4 µM] | -2%[15.4 µM] | 7%[11.4 µM] | i | 1%[11.4 µM]
Cc1cc(C)n(-c2nc(NCC3CCCO3)c3c4c(sc3n2)COC(C)(C)C4)n1 (configuration not stated) | 1% | 1% | -1% | 25µM* | i | ?
CC(C)(C)NC(=O)c1ccccc1-c1nc(-c2ccccc2Cl)no1 | 1% | 9% | 0% | 16µM* | i | ?
Cc1cc(=O)oc2c(C)c(OCC(=O)N(C)C)ccc12 | 0% | -4% | 0% | -5% | i | -16%
Cc1cc(C)n(Cc2ccccc2Cl)n1 | 0% | -5% | -1% | 1% | i | -3%
CCCn1c(-c2ccc(F)cc2)nc2c(N3CCC(N(C)C)C3)nc(C)nc21 (configuration not stated) | -1% | -2% | 0% | ? | i | ?
O=C(OCc1nnc(-c2ccccc2)o1)c1ccc2c(c1)OCCO2 | 0% | -2% | 4% | 13µM* | i | ?
CCOC(=O)N1CCC(NC(=O)Cn2ncc3ccccc32)CC1 | -5% | -3% | -2% | 1% | i | 10%
COc1cccc2c1C(=N)c1c(O)c3c(c(O)c1C2=O)C[C@](O)(C(C)=O)C[C@@H]3O[C@H]1C[C@H](N)[C@@H](O)[C@H](C)O1 | -2%[15.4 µM] | 3.2µM* | 0%[15.4 µM] | -9%[11.4 µM] | i | 0%[11.4 µM]
CCCCCCCCCC[Si](C)(C)CCC(=O)N[C@@H](Cc1ccc(C)cc1)c1ccccc1 | -2% | 1% | 1% | -5% | i | 10%
Cc1ccc(-c2noc(CSc3nnnn3C3CCCCC3)n2)cc1 | 0% | -7% | 0% | 47% | i | 25µM*
COc1cccc(Oc2cn[nH]c2-c2ccc(O)cc2O)c1 | -2% | -2% | -1% | 1µM* | i | ?
COCCn1c(=O)cnc2cnc(Oc3ccccc3)nc21 | 2% | -10% | -1% | 27% | i | 0%
COCCn1c(=O)cnc2cnc(N3CCNCC3)nc21 | -2% | -4% | 1% | 23%[0.457 µM] | i | 2%
O=C(c1ccccc1CCc1ccccc1)N1CCN(c2ccccn2)CC1 | -1% | 0% | 1% | 16µM* | i | ?
CCCCC(CC)CNC(=O)c1ccc2c(c1)OCO2 (configuration not stated) | -2% | -8%[11.4 µM] | 0% | 4µM* | i | ?
Cc1nc2cnc(N(C)C)nc2n(Cc2ccc(F)cc2)c1=O | -3% | -9% | 3% | ? | i | ?
Cn1cccc1-c1nc2ccccc2n1Cc1ccccc1 | -1% | -4% | 0% | 32µM* | i | ?
CN(C)C(=O)c1ccc(-c2ccc3ncnc(N(C)C)c3c2)cc1 | -2% | -3% | 1% | 6% | i | 9%
CCOC(=O)N1CCC(NC(=O)Cn2ncn3c(cc4sc(CC)cc43)c2=O)CC1 | -2% | 2% | -2% | 3% | i | 0%
c1ccc(C2=Nn3c(nnc3-c3cc(-c4ccccc4)n[nH]3)SC2)cc1 | -2% | -6% | 4% | 25µM* | i | ?
COc1ccc(OC2C=CC(c3ccccc3)OC2CO)cc1 (configuration not stated) | -1%[15.4 µM] | / | 1%[15.4 µM] | -2%[11.4 µM] | / | 2%[11.4 µM]
CC/C=C/C#N | 1% | 2% | -1% | -3% | i | -3%
SMILES | BRCT PPI red | DNA Pol III inh | BRCT inh green | HEK293 cAMP cs | TsaE inh | TSHR agonist
C[C@H]1C2=C3C(CC[C@H]4C(OCc5ccc(F)cc5C(F)(F)F)OC[C@](C)([C@@H]34)N(C(=O)OC(C)(C)C)C2)C2COC(=O)OCC21 (some centres not stated) | 2% | 2% | 0% | 16% | i | 5%
CCOC(=O)C1CCN(C(=O)Nc2ccc3c(c2)nc(C)n3C)CC1 | -1% | -7% | -6% | 1% | i | 5%
CC(=O)Nc1cc(CN2CCCCC2)c(O)c2ncccc12 | -1%[15.4 µM] | -5%[11.4 µM] | -2%[15.4 µM] | 21%[11.4 µM] | i | -2%[11.4 µM]
Fc1ccccc1COc1cccc(/C=N/n2cnnc2)c1 | -1% | -5% | -6% | 32µM* | i | ?
COC(=O)C1=C(C)NC(C)=C(C(=O)OC)C1c1ccc(N(C)C)cc1 | 1% | -4% | -1% | 5% | i | 20µM*
Cc1ccc(-n2nc(C)c(C3C(C#N)=C(N)OC4=C3C(=O)CC(C)(C)C4)c2Cl)cc1 (configuration not stated) | 1% | -2% | -1% | 25µM* | i | ?
Cc1cccc(-c2nc(C#N)c(N3CCCCCC3)o2)c1 | -1% | 3% | -4% | 23% | i | 25µM*
O=C1Nc2ccc(S(=O)(=O)N3CCOCC3)c3cccc1c23 | 1% | -4% | -1% | -2% | i | -7%
Cn1cccc1C(=O)N1CCC2(CC1)CN(c1ccccn1)C2 | 1% | -5% | 0% | 14% | i | 5%
CN(C)CCN1C(=O)CC[C@]2(C)C1=CC[C@@H]1[C@@H]2CC[C@]2(C)[C@H]1CC[C@]2(C)O | 0%[15.4 µM] | -7%[11.4 µM] | 0%[15.4 µM] | -3%[11.4 µM] | i | 2%[11.4 µM]
C=COCCn1c(-c2nonc2N)nc2ccccc21 | 2% | -6% | 1% | 25µM* | i | ?
